“And” between values parts separate entries of the source, which are not always exact repeats. Equal entries are not always repeated. For some assays here: Results with a measured potency or affinity are listed apart. Some compounds were tested as several samples or in several runs, with calls that do not always agree. The source made the active and inactive calls.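 The calls were made as follows, unless noted: active = thallium flux through the channel raised or lowered by more than 3 SD from vehicle-only wells, actives on both sides; inactive = the rest.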

Experimental findings from PubChem BioAssay are described below.

Assay [1] in a line: compounds altering viability of human ES cells (AID 493140; call rule not given here;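 also: cells exposed to compounds for four days before counting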). As to conditions: human embryonic stem cell survival screen; stronger effect = higher value.
Assay [2] can be described thus: modulation of C. elegans fzo-1 (AID 1259413; call rule not given here;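 also: fzo-1 mutant C. elegans worms in liquid wells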). As to conditions: C. elegans fzo-1 modulator screen, mean read-out; stronger effect = higher value.
Assay [3] in a line: galactose survival enhancers in mitochondrial complex I cybrids – cell-based, galactose medium, ATP luminescence, primary screen (AID 1645843;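 active = z-score of at least 1.8 in each of two replicates, scored against plate mean and spread of sample wells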;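 also: positive z means more ATP and so rescue of galactose-driven cybrid death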). As to conditions: complex I mutant cybrid cells, 72 h, stronger effect = higher value.
For a further assay, the system named is F380Y/beta1. Briefly: BK channel mutant inhibitors and activators – cell-based, U2OS BacMam, thallium flux, beta subunits, selectivity assay, profiling panel (AID 1259406).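 Also: initial slope of Thallos dye fluorescence rise after thallium is added; log ratio against the mean of 0.3% DMSO vehicle wells on the same plate.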 As to conditions: U2OS BacMam BK variants, at 30 µM.
In a further assay the test system is F380Y/beta2Delta. Described as above. As to conditions: U2OS BacMam BK variants, at 30 µM.
In the next assay the test system is F380Y/beta4. The assay is described as above. As to conditions: U2OS BacMam BK variants, at 30 µM.
The target in assay [4] is Calcium-activated potassium channel subunit alpha-1 (Homo sapiens) + Leucine-rich repeat-containing protein 26 (Homo sapiens) (UniProt Q12791+Q2I0M4). The description is as above. As to conditions: U2OS BacMam BK variants, F380Y/Slo1WT/gamma1, at 30 µM.
Chain of Calcium-activated potassium channel subunit alpha-1 (Homo sapiens) + Leucine-rich repeat-containing protein 26 (Homo sapiens) (Q2I0M4 whole entry, looked up, one chain of several): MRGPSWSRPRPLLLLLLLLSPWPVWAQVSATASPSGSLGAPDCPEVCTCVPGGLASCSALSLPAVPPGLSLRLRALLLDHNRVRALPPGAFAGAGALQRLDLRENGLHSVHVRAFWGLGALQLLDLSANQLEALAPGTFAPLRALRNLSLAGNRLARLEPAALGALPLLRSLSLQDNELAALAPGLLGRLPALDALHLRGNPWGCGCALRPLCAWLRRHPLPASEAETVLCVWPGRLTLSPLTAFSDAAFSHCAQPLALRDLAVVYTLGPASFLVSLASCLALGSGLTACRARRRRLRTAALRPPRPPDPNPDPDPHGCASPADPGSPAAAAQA
Another assay concerns R275C. The assay is described as above. As to conditions: U2OS BacMam BK variants, at 30 µM.
In the next assay the test system is R275C/beta1. The description is as above. As to conditions: U2OS BacMam BK variants, at 30 µM.
Another assay deals with R275C/beta2Delta. Described as above. As to conditions: U2OS BacMam BK variants, at 30 µM.
Another assay deals with R275C/beta4. The assay is described as above. As to conditions: U2OS BacMam BK variants, at 30 µM.
The next assay has as its system R275C/Slo1WT/beta2. The description is as above. As to conditions: U2OS BacMam BK variants, at 30 µM.
Assay [5] concerns Neuropilin-2 / VEGF-C interaction (human). Briefly: small molecules blocking Neuropilin-2/VEGF-C interaction – biochemical, microplate binding format, z-score (AID 743281; call rule not given here). As to conditions: microplate NRP2/VEGF-C binding assay; stronger effect = lower value.
A short description of assay [6]: blockers of polyQ-driven CASP3 activation – cell-based (AID 1583). As to conditions: polyglutamine-induced caspase-3 activation, cell assay; stronger effect = higher value;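 tested at 10 µM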.
The nature of assay [7]: yeast 75Q aggregation reduction – 75Q-TubU reporter (AID 1593). As to conditions: Yeast 75Q polyglutamine aggregation reporter.
Assay [8] can be described thus: restoration of touch response, mutant HTT neurons – whole organism, C. elegans mechanosensory neurons, N-terminal huntingtin (AID 1599). As to conditions: C. elegans polyQ-huntingtin mechanosensory neurons, stronger effect = higher value.
A short description of assay [9]: blockers of cytochrome c efflux from mitochondria – biochemical, purified mitochondria (AID 1603).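 Also: mouse liver mitochondria challenged with calcium chloride; signal normalized to the plate average as 100%.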 As to conditions: stronger effect = lower value.
Assay [10] can be described thus: polyglutamine aggregate formation blockers (AID 1604). As to conditions: polyglutamine-induced protein aggregation inhibition assay; stronger effect = higher value; tested at 2.5 µM.
Assay [11] can be described thus: glutamate transport activators, MN-1 cells, MN-1 cell line (AID 1612).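 Also: tested at 1 µM final; 0% = mean of DMSO vehicle wells on each plate; positive means more glutamate uptake than control and negative means less.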 As to conditions: MN-1 motor neuron cells, stronger effect = higher value.
Assay [12] is described as follows: 75Q-TubH aggregate inhibition, S. cerevisiae, yeast (AID 1616). As to conditions: S. cerevisiae 75Q-TubH polyglutamine aggregation suppression; stronger effect = higher value.

On to `C[C@H]1C[C@@H]2[C@H]([C@@H](O)C[C@@]3(C)[C@H]2CC[C@]3(O)C(=O)CO)[C@@]2(C)C=CC(=O)C=C12`, for which the survival in [1] is 11.9 (inactive). For the same compound, the mean signal in assay [2] is 290 (inactive). For the same compound, the z-score in assay [3] was -0.075 (inactive) and 0.335 (inactive). The log fold change Tl+ flux is 0.0255 (inactive) in the assay on F380Y/beta1; 0.00102 (inactive) in the assay on F380Y/beta2Delta; -0.0167 (inactive) in the assay with F380Y/beta4; -0.0378 (inactive) in [4]; -0.0399 (inactive) in the assay with R275C; -0.0807 (inactive) in the assay with R275C/beta1. In addition, the results for the log fold change Tl+ flux in the assay with R275C/beta2Delta, with R275C/beta4 and in the assay with R275C/Slo1WT/beta2 were 0.0437 (inactive), -0.00754 (inactive) and 0.0152 (inactive), respectively.

Regarding `CC[C@H](C)C(=O)O[C@H]1C[C@H](O)C=C2C=C[C@H](C)[C@H](CC[C@@H](O)C[C@@H](O)CC(=O)O)[C@H]21`, the z-score in assay [5] was 0.492 (inactive); in [3] it was 0.175 (inactive). Also, in assay [2], the mean signal was 245 (inactive). Moreover, the log fold change Tl+ flux was -0.03 (inactive) in the assay on F380Y/beta1; -0.0757 (inactive) in the assay on F380Y/beta2Delta; 0.0119 (inactive) in the assay on F380Y/beta4; 0.00396 (inactive) in [4]; -0.0381 (inactive) in the assay with R275C; -0.014 (inactive) in the assay on R275C/beta1. Further, the log fold change Tl+ flux is 0.0137 (inactive) in the assay with R275C/beta2Delta, -0.0312 (inactive) with R275C/beta4 and -0.0454 (inactive) with R275C/Slo1WT/beta2.

In the case of `CC(=O)[C@H]1CC[C@H]2[C@@H]3C[C@H](C)C4=CC(=O)CC[C@]4(C)[C@H]3[C@@H](O)C[C@]12C`, the survival in [1] is 6.42 (inactive). Also, the mean signal in assay [2] is 277 (inactive). Also, the z-score in [3] was -0.825 (inactive). Besides, the log fold change Tl+ flux in the assay on F380Y/beta1 was -0.00433 (inactive); with F380Y/beta2Delta, -0.0669 (inactive); in the assay with F380Y/beta4 it was -0.0204 (inactive); in assay [4], -0.019 (inactive); with R275C, -0.0356 (inactive); in the assay with R275C/beta1, 0.0813 (inactive). The log fold change Tl+ flux is 0.0373 (inactive) with R275C/beta2Delta, -0.0699 (inactive) with R275C/beta4 and -0.105 (inactive) in the assay with R275C/Slo1WT/beta2.

In the case of `CCS(=O)(=O)CCn1c([N+](=O)[O-])cnc1C`, the survival in [1] is 3.33 (inactive). For the same compound, the z-score in assay [5] is -0.45 (inactive); in assay [3] it was 0.655 (inactive) and 0.575 (inactive). Besides, the mean signal in assay [2] is 232 (inactive). Besides, the log fold change Tl+ flux in the assay with F380Y/beta1 is 0.0365 (inactive); in the assay on F380Y/beta2Delta, -0.0231 (inactive); in the assay on F380Y/beta4, -0.041 (inactive); in assay [4] it was -0.0103 (inactive); with R275C, 0.0103 (inactive); in the assay on R275C/beta1, -0.0101 (inactive). The log fold change Tl+ flux in the assay with R275C/beta2Delta is -0.0183 (inactive); in the assay with R275C/beta4 it was -0.0453 (inactive); in the assay with R275C/Slo1WT/beta2 it was -0.0158 (inactive).

Consider `O=C1[C@H](CC[C@H](O)c2ccc(F)cc2)[C@@H](c2ccc(O)cc2)N1c1ccc(F)cc1`, for which the z-score in assay [5] was -0.399 (inactive). Besides, in assay [2], the mean signal is 228 (inactive). The log fold change Tl+ flux was 0.33 (active) in the assay with F380Y/beta1; 0.0773 (inactive) with F380Y/beta2Delta; 0.106 (active) with F380Y/beta4; 0.0312 (inactive) in [4]; -0.0195 (inactive) in the assay with R275C; 0.416 (active) with R275C/beta1. In addition, the results for the log fold change Tl+ flux with R275C/beta2Delta, in the assay on R275C/beta4 and with R275C/Slo1WT/beta2 were 0.12 (active), 0.207 (active) and 0.0256 (inactive), respectively.

The term inhibition denotes the change of the read-out against control, counted positive when it falls. For the compound `CN(C)c1ccc(O)c2c1C[C@H]1C[C@H]3[C@H](N(C)C)C(=O)C(C(N)=O)=C(O)[C@@]3(O)C(=O)C1=C2O`, in assay [6], the inhibition was -8.86%. In assay [7], this compound came in with a score of 0.98. The compound further registered a rescue above control in assay [8] of 0. Also, the cytochrome c release ratio in assay [9] amounted to 0.25. Moreover, in [10], the inhibition of aggregation stood at 88.9%. The glutamate uptake change in [11] came out at 5.89%. The compound further registered an aggregation suppression score in assay [12] of 0.425. Moreover, the survival in assay [1] is 9.58 (inactive). In addition, in [3], the z-score was -1.26 (inactive) and 2.96 (active). In addition, the log fold change Tl+ flux with F380Y/beta1 is 0.00506 (inactive); in the assay with F380Y/beta2Delta it was 0.045 (inactive); in the assay with F380Y/beta4, 0.0112 (inactive); in assay [4], 0.0283 (inactive); in the assay on R275C, -0.0348 (inactive); in the assay on R275C/beta1, -0.00562 (inactive). The results for the log fold change Tl+ flux with R275C/beta2Delta, in the assay with R275C/beta4 and in the assay with R275C/Slo1WT/beta2 were -0.0532 (inactive), -0.0291 (inactive) and -0.0415 (inactive), respectively.

Regarding `CN1CCN(CCCN2c3ccccc3Sc3ccc(C(F)(F)F)cc32)CC1`, in [6], the inhibition was -8.73%. In addition, the score in [7] was determined as 1.12. The rescue above control in assay [8] was 0. In addition, in assay [9], the cytochrome c release ratio was found to be 2.01. Also, in [10], the inhibition of aggregation is 65.5%. Further, the glutamate uptake change in assay [11] was found to be 16.2%. In [12], this compound came in with an aggregation suppression score of 1.63. Moreover, the survival in assay [1] was 1.83 (inactive). Moreover, the z-score was 0.311 (inactive) in assay [5]; -1.38 (inactive) and -1.44 (inactive) and -1.35 (inactive) in assay [3]. The mean signal in [2] is 265 (inactive). The log fold change Tl+ flux is 0.0861 (active) with F380Y/beta2Delta; 0.0472 (inactive) in assay [4]; -0.157 (active) in the assay on R275C; 0.287 (active) in the assay with R275C/beta1; -0.0448 (inactive) with R275C/beta2Delta.

For `Cc1c(OCC(F)(F)F)ccnc1CS(=O)c1nc2ccccc2[nH]1` (centres undefined), the inhibition in assay [6] is -8.62%. Besides, in assay [7], the score was 0. The compound further came in with a rescue above control in assay [8] of 4.9. Also, the cytochrome c release ratio in assay [9] turned out to be 0.73. In addition, the inhibition of aggregation in [10] is 29.4%. In assay [11], the glutamate uptake change was -0.46%. In assay [12], the aggregation suppression score is -0.00244. Further, the survival in assay [1] was 14.6 (inactive). Also, the z-score in assay [5] is 0.0966 (inactive); in [3] it was -1.12 (inactive) and -0.8 (inactive) and -0.405 (inactive). Also, the mean signal in assay [2] was 250 (inactive).

Turning to `C#C[C@]1(O)CC[C@H]2[C@@H]3CCC4=CC(=O)CC[C@@H]4[C@H]3CC[C@@]21CC`, the survival in [1] was 3.67 (inactive). For the same compound, in assay [3], the z-score is 0.335 (inactive). Moreover, the log fold change Tl+ flux in the assay with F380Y/beta1 is 0.149 (active); in the assay with F380Y/beta2Delta, 0.00649 (inactive); with F380Y/beta4, -0.00261 (inactive); in assay [4], 0.0485 (inactive); with R275C, -0.0255 (inactive); in the assay on R275C/beta1 it was 0.00999 (inactive). Besides, the log fold change Tl+ flux in the assay on R275C/beta2Delta was -0.0278 (inactive); with R275C/beta4, -0.0556 (inactive); in the assay with R275C/Slo1WT/beta2, -0.0344 (inactive).

Turning to `CCOC(=O)C1=C(COCCN)NC(C)=C(C(=O)OC)C1c1ccccc1Cl` (centres undefined), the z-score in [5] was -0.363 (inactive); in assay [3] it was -0.815 (inactive) and -0.625 (inactive) and 0.7 (inactive). Further, the mean signal in [2] is 214 (inactive).
